Compound activity (PubChem BioAssay)
Pf apPOL block = Pf-apPOL DNA polymerase inhibition | Recombinant Pf-apPOL, molecular beacon fluorescence, 1.5 h | inhibition, % at 10 µM | actives 0.25% (n = 210,000) | AID 1794808
mHTT-CaM PPI inh = mHTT-calmodulin interaction abrogation; actives 3.6% (n = 190,000); AlphaScreen His-mHTT/GST-CaM binding, luminescence; inhibition, % at 15 µM; AID 1671202
Target sequence (P42858 whole entry, looked up, change not shown): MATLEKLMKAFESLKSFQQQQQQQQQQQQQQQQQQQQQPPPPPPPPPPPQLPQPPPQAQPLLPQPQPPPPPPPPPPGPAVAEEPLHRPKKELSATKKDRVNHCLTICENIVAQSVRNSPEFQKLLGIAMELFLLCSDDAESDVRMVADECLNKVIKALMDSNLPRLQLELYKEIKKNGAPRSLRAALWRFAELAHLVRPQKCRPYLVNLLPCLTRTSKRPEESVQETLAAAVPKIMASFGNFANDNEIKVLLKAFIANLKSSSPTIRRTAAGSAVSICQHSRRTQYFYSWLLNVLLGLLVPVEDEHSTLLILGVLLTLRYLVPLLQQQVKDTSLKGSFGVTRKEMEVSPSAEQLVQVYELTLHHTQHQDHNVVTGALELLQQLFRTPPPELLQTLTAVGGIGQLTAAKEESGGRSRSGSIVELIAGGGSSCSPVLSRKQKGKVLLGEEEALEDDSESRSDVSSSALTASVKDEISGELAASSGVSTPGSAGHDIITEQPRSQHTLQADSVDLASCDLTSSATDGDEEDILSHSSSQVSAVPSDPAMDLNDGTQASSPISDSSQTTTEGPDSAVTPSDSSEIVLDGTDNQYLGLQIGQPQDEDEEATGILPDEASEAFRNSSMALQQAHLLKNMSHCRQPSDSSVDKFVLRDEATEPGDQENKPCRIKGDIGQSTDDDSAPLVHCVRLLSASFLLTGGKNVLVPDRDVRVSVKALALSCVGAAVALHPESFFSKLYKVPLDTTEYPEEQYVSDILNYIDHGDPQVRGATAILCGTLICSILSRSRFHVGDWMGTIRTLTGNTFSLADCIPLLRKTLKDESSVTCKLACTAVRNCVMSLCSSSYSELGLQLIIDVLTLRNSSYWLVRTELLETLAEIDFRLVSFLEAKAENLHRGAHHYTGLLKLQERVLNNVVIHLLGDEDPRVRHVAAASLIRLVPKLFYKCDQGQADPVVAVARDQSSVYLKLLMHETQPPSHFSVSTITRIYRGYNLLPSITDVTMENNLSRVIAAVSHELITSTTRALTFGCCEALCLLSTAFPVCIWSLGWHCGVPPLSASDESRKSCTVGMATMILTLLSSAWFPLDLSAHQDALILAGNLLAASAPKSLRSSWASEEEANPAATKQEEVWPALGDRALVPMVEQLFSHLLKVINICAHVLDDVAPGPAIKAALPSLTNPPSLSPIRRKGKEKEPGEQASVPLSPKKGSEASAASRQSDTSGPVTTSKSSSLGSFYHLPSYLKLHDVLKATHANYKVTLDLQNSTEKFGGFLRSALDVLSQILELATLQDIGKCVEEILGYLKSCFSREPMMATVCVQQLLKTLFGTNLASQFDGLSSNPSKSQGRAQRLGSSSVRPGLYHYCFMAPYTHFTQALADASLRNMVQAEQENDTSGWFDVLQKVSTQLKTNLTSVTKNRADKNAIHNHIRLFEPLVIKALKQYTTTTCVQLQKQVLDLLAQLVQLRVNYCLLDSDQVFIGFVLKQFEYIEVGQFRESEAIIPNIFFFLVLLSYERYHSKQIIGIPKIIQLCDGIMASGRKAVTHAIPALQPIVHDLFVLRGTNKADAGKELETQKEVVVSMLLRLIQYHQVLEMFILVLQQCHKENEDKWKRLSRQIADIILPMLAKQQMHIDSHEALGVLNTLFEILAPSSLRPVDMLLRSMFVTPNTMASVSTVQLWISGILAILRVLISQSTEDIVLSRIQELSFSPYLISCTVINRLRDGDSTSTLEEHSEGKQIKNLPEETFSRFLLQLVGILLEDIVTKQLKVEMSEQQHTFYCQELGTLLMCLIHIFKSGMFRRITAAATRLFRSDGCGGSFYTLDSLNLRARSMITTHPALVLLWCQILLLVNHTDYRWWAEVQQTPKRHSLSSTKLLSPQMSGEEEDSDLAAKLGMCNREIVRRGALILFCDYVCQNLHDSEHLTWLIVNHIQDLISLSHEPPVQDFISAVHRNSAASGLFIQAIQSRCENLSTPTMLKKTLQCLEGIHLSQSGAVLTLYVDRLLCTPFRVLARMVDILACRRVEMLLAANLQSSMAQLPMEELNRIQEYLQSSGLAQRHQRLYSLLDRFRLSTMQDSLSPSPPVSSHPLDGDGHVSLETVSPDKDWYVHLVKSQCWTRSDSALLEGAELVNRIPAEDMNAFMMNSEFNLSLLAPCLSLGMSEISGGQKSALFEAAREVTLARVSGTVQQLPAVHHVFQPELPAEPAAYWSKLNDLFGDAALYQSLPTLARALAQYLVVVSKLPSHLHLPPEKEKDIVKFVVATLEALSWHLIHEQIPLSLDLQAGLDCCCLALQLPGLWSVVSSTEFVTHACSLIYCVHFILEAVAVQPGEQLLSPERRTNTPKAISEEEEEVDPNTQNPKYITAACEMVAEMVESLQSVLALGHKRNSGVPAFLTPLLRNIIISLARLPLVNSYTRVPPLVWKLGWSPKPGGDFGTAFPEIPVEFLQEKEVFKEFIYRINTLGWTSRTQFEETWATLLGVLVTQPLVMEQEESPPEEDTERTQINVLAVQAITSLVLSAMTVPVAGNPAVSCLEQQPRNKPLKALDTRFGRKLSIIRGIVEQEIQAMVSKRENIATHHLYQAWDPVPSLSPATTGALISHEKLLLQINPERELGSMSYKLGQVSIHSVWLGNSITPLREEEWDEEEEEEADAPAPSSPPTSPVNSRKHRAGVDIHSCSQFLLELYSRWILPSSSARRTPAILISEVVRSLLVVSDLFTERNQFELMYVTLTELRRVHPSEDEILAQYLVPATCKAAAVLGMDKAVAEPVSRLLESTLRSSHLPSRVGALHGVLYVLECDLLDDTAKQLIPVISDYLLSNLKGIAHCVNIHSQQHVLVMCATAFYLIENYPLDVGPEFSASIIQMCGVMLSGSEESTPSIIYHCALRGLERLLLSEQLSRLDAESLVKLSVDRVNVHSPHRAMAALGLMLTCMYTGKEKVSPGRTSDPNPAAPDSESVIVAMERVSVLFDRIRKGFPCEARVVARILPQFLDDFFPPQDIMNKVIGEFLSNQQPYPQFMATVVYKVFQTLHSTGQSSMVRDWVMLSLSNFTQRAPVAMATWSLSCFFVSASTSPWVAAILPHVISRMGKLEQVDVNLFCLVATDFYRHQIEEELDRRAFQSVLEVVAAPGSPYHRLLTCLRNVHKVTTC
Of the large screens only hits and unclear results are named; the others gave an inactive call. Only some compounds are listed: those with a hit (about 3.6% of all), similar ones and a draw of the others. Rule as the data show it: active = inhibition above about 50%; inactive = the rest.

CC(=O)NCC(=O)N(C)C(C(=O)Nc1ccc2c(c1)OCO2)c1ccccc1 (centres undefined)	none
O=C1C(Nc2ccc(O)cc2)=CC(=NS(=O)(=O)c2cccs2)c2ccccc21	mHTT-CaM PPI inh 94.0
COc1ccc(-n2nc(C(=O)Nc3ccc(F)cc3)c3ccccc3c2=O)c(OC)c1	none
CCOc1ccc(C(=O)Nc2ccc(N(CC)CC)cc2)cc1[N+](=O)[O-]	none
COc1cccc(CNc2cccc3cccnc23)c1O	mHTT-CaM PPI inh 54
O=C(c1ccccc1)N1CCc2sc(C(=O)N3CCN(C4CCCCC4)CC3)cc2C1	none
C=CCc1ccccc1OC(C)/C(N)=N/O (centres undefined)	none
Cc1nc2c(C(=O)O)cnn2c(C)c1Cc1ccccc1	none
COc1ccccc1-n1cnc2cc(NCc3ccc(Cl)cc3)ccc21	mHTT-CaM PPI inh 80.0
COc1ccc(C2C(=O)N(C3CCCC3)CC(=O)N2C2CCCc3ccccc32)cc1 (centres undefined)	none
Cc1ccc2oc(-c3cc(N)ccc3O)nc2c1	none
COc1cccc(/C=C2\C(=O)NN(c3ccc(C)c(C)c3)C2=O)c1	none
COCOCCn1cc(CN2CCS(=O)(=O)N(Cc3ccc(-c4ccc(F)nc4)cc3)C(CC(C)C)C2=O)nn1 (centres undefined)	mHTT-CaM PPI inh 50.1
Cc1ccc(-c2cn3cc(C(=O)NC(C)(C)C)ccc3n2)cc1	none
Cc1cccc(C2=N[C@@H](Cc3ccccc3)CO2)c1	mHTT-CaM PPI inh 81
Cc1ccnc(N2CCCC(C(=O)N3CCN(c4ccc(F)cc4)CC3)C2)n1 (centres undefined)	none
CCOc1cc(/C=C2\C(=O)NN(c3ccc(Br)cc3)C2=O)cc(Cl)c1O	none
CC(C)c1ccccc1NC(=O)C1CC1	none
Cc1ccn2c(NC(=O)C(C)C)c(-c3cccc(F)c3)nc2c1	none
COc1ccc(-c2onc(C)c2C(=O)N2CCC(Cc3ccccc3)CC2)cc1	mHTT-CaM PPI inh 99
Fc1ccc(-c2csc(Nc3ccc(Br)cc3)n2)cc1	mHTT-CaM PPI inh 98.0
O=C(Nc1ccccc1C(F)(F)F)Nc1nnc2ccccn12	none
Cc1ccccc1NC(=O)C1CC(=O)N(CCc2c[nH]c3ccc(F)cc23)C1 (centres undefined)	none
CC1CCCCC1NC(=O)C1CCC(CNS(=O)(=O)c2ccc(Br)s2)CC1 (centres undefined)	none
CCC(C)NC(=O)c1cnn2c(C)c(Cc3ccc(Cl)cc3)c(C)nc12 (centres undefined)	none
COc1ccc(NC(NC(=O)c2ccc(Cl)cc2)C(Cl)(Cl)Cl)cc1 (centres undefined)	mHTT-CaM PPI inh 57
CCOc1cccc(C(Nc2ccccn2)c2ccc3ccc(C)nc3c2O)c1O (centres undefined)	mHTT-CaM PPI inh 67
O=C1NC2=C(C(=O)c3ccccc32)C(c2ccccc2)N1 (centres undefined)	none
Cc1cc(C)n(-c2ccc(CNC(=O)c3ccc(Cl)s3)cc2)n1	none
O=C(Nc1nnc(Cc2cccs2)o1)c1ccc2ncsc2c1	none
COc1ccc(C2=NN(CCc3ccccn3)C(=O)C2)cc1	mHTT-CaM PPI inh 86.8
CCN1CCN(C(=O)c2c(C(C)C)nn(-c3ccccc3C)c2C(C)C)CC1	none
COc1ccc(CN2C[C@H](Cc3ccccc3)[C@@H](CC(=O)Nc3ccccc3)C2=O)cc1	mHTT-CaM PPI inh 68.2
CC(c1ccccc1)c1nc(-c2ccc(=O)[nH]c2)no1 (centres undefined)	none
COc1cccc(CN2CCc3nc(Nc4ccc5c(c4)OCO5)ncc3C2)c1OC	none
CCOc1ccc(NC(=O)CN(C)S(=O)(=O)c2ccc3[nH]c4c(c3c2)CCCC4)cc1	none
NC(=S)NN[C@H]1O[C@H](CO)[C@@H](O)[C@@H](O)[C@H]1O	none (no result: mHTT-CaM PPI inh)
CN(C)c1ncncc1N1CCC(C(=O)N2CCCC2)CC1	none
CCOCC(=O)N1CCCC(c2ccnc(Nc3cccc(C)c3)n2)C1 (centres undefined)	none
CCOC(=O)N1CCc2c(sc(NC(=O)c3cn(C)nc3OC)c2C#N)C1	none
Cc1ccc([N+](=O)[O-])cc1NC(=O)c1cnccn1	none
c1ccc(OCCCOc2ccccc2)cc1	none
Cc1ccccc1-n1c(CCC(=O)O)ccc1-c1cccs1	none
Cc1ccc(NC(=O)N2CCC3(CC2)Nc2cc(F)ccc2-n2cccc23)cc1Cl	mHTT-CaM PPI inh 77
CC(C)c1ccc(/C=C/C(=O)Nc2nc3ccc(S(C)(=O)=O)cc3s2)cc1	none
O=S(=O)(Nc1ccc(F)cc1)c1cccnc1Nc1cccc(Cl)c1	mHTT-CaM PPI inh 93.3
CC(C)(C)c1nnc(NC(=O)Cc2ccc(Cl)cc2)s1	none
Cc1cccc2sc(NC(=O)c3coc(NC(=O)c4cccs4)n3)nc12	mHTT-CaM PPI inh 99
Cc1cccc(NC(=O)C2C(c3ccccc3)C2(Cl)Cl)c1C (centres undefined)	Pf apPOL block 66.8
COc1ccc(C=C2Oc3cc(OC(=O)C(C)(C)C)ccc3C2=O)cc1OC	none
COc1ccc(Cl)cc1CN1CCN(c2ccc(N3C(=O)CCCC3=O)cc2[N+](=O)[O-])CC1	mHTT-CaM PPI inh 73
Cn1ccc2c(-c3ccc(F)nc3)cc3c(c21)C1CCC3C1 (centres undefined)	none
c1cc(-c2noc(-c3cccc4[nH]ccc34)n2)cc(-c2ccn[nH]2)c1	mHTT-CaM PPI inh 62
CC1(C)CC(=O)C2=C(C1)N=C1c3ccccc3C(=O)C1C2c1ccc(Br)cc1 (centres undefined)	mHTT-CaM PPI inh 65
COc1ccc(S(=O)(=O)N2CCSC2c2cc(Br)ccc2OC)cc1 (centres undefined)	none
CCc1nnc(NC(=O)c2cc(Cl)ccc2Cl)s1	none
COc1cc(OC)c2c(-c3ccccc3)cc(=O)oc2c1C(CC(=O)N1CCN(c2ccccc2)CC1)c1ccc(N(C)C)cc1 (centres undefined)	mHTT-CaM PPI inh 58
COc1cccc2cc(-c3nc4ccccc4[nH]3)c(=Nc3ccc(C(N)=O)cc3)oc12	none
CC(=O)C1=C(C)NC(C)=C(C(C)=O)C1c1cccc([N+](=O)[O-])c1	none (no result: mHTT-CaM PPI inh)
CC(C)CCNC(=O)C1(C)CCc2ccccc2C(=O)N1CCc1c[nH]c2ccccc12 (centres undefined)	mHTT-CaM PPI inh 98
CCOC(=O)c1oc2ccccc2c1NC(=O)C12CC3CC(CC(C3)C1)C2	none
Cc1cccc(NCN2C(=O)C3CC=C(Cl)CC3C2=O)c1 (centres undefined)	none
COc1ccc([N+](=O)[O-])cc1NC(=O)c1c(F)c(F)c(F)c(F)c1F	none
CCOc1ccc(C2C3=C(CCCC3=O)Nc3ncnn32)cc1 (centres undefined)	none
O=C(NCc1ccccc1Cl)C1CCN(c2cn[nH]c(=O)c2)CC1	none
Cc1ccc(NC(=O)Cn2nc(N(C)C)c3ccccc3c2=O)cc1Cl	mHTT-CaM PPI inh 80
Cc1cc(C2(c3ccc(O)c(C)c3)C(=O)N(Cc3ccccc3)c3ccccc32)ccc1O	mHTT-CaM PPI inh 94.7
CCCN1CCN(c2ncc3c(n2)CCN(Cc2cc(Br)cs2)C3)CC1	none
O=C(NCCC1CCN(C(=O)NC2CCCCC2)CC1)c1cccc(Cl)c1	none
CC1CC(C)CN(C(=O)c2ccc(Cl)cc2[N+](=O)[O-])C1 (centres undefined)	none
O=C(C1CCCN(c2nnc3ccccn23)C1)N1CCN(C2CCCCC2)CC1 (centres undefined)	none
CCC(C)Nc1nc(-c2ccccc2O)nc2ccccc12 (centres undefined)	none
COc1cccc2cc(C(=O)Nc3ccc(C)cc3C)c(=O)oc12	none
CCc1nccn1-c1cc(C)nc2c(-c3ccc(Cl)cc3)cnn12	none
